# Laboratory results published in PubChem BioAssay (NCATS).
# Records with an inconclusive call do not appear. The source made the active and inactive calls. Unless noted, calls follow the shape of the dose curve; as a rule, active = well fitted curve in the direction sought with a large enough effect; inconclusive = small, poorly fitted or top-dose-only effect, or another doubt; inactive = no such curve, though single readings can be large; an effect the other way counts as inactive or inconclusive.
# How the values were obtained:
# [1] = target: N-terminal Xaa-Pro-Lys N-methyltransferase 1 (Homo sapiens) (UniProt Q9BV86); test: Confirmatory qHTS for Inhibitors of N-terminal methyltransferase 1 (NTMT1): MTaseGlo Assay (AID 1645874); also: nearly all actives have a fitted effect of over 65% in size; also: potency is read from the fitted curve at half-maximal effect
# N-terminal Xaa-Pro-Lys N-methyltransferase 1 (Homo sapiens), sequence (Q9BV86 whole entry, looked up): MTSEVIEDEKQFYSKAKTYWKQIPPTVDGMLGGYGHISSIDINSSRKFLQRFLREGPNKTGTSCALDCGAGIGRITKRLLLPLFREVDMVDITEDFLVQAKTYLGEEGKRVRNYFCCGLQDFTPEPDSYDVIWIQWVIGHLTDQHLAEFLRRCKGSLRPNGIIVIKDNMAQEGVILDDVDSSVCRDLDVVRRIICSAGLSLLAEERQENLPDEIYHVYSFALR
# Summary of the method: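 NTMT1 (125 nM) preincubated 15 min with compound and 100 uM SAM, then 1 uM SPKRIA peptide added for 30 min at room temperature. SAH detected by MTase-Glo luminescence; normalized to no-enzyme and DMSO controls, fitted to 4-parameter Hill.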
# [2] = qHTS for Inhibitors of Ubiquitin-specific Protease USP2a Using CHOP2 as the Reporter: K633 Counterscreen (AID 652168); also: series mostly up to about 57 µM; % of control where 0% means no effect
# Summary of the method: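 Cell-free interference counterscreen without USP2a: compounds pinned into enzyme-free buffer (20 mM Tris pH 8, 2 mM beta-mercaptoethanol, 0.05% Chaps), then DiUb K48-4IQF substrate added (100 nM stock); fluorescence read kinetically, Ex 525/Em 598.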
# [3] = target: Ubiquitin carboxyl-terminal hydrolase 2 (Homo sapiens) (UniProt O75604); test: qHTS for Inhibitors of Ubiquitin-specific Protease USP2a Using CHOP2 as the Reporter: K484 Substrate (AID 652173); conditions: USP2 cleavage of DiUb K48 IQF substrate, fluorescence;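 also: cleavage of internally quenched K48 di-ubiquitin substrate measured as rising fluorescence over time; potency is read from the fitted curve at half-maximal effect; nearly all actives have a fitted effect of over 70% in size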
# Ubiquitin carboxyl-terminal hydrolase 2 (Homo sapiens), sequence (O75604 whole entry, looked up): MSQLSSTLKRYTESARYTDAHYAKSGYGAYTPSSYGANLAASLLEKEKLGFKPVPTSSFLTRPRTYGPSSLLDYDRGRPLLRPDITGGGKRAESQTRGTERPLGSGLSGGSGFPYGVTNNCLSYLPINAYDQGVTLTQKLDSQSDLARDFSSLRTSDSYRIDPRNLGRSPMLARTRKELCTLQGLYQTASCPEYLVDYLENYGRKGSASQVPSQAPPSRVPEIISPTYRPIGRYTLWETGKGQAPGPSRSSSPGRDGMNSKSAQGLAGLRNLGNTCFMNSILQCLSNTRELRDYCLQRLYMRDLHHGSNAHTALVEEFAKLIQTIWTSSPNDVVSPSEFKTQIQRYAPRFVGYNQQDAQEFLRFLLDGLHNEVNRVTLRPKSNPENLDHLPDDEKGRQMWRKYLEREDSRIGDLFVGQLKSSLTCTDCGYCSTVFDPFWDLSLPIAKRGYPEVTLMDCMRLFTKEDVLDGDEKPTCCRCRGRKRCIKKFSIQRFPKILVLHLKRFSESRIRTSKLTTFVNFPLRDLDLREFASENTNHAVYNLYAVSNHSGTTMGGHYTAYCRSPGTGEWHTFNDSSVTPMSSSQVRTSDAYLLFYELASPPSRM
# Summary of the method: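 USP2 (dispensed at 5 nM) was pinned with compounds, then DiUb K48 internally quenched fluorescent substrate (dispensed at 100 nM) was added. The buffer was 20 mM Tris pH 8, 2 mM beta-mercaptoethanol and 0.05% CHAPS. Cleavage was read kinetically as rising fluorescence, Ex 525/Em 598.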
# [4] = Primary qHTS for inhibitors of nuclear receptor binding SET domain protein 2 (NSD2) in an isogenic RCH-ACV NSD2 p.E1099K mutant (9B) (AID 1645876); also: nearly all actives have a fitted effect of over 70% in size; also: potency is read from the fitted curve at half-maximal effect
# [5] = Primary qHTS for inhibitors of nuclear receptor binding SET domain protein 2 (NSD2) in an RCH-ACV wild type WT cells (2C) (AID 1645877); also: potency is read from the fitted curve at half-maximal effect; nearly all actives have a fitted effect of over 70% in size
# [6] = target: Glutathione peroxidase 1 (Homo sapiens) (UniProt P07203); test: Primary qHTS Assay for Inhibitors of Recombinant Selenoprotein Glutathione Peroxidase 1 (GPX1) (AID 1845191); also: nearly all actives have a fitted effect of over 65% in size
# Glutathione peroxidase 1 (Homo sapiens), sequence (P07203 whole entry, looked up): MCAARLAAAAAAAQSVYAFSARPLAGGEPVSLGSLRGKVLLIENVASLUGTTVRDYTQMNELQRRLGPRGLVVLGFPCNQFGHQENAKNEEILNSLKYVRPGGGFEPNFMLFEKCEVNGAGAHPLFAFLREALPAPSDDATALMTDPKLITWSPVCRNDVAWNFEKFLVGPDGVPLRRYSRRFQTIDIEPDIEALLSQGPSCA
# Summary of the method: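 10 nM GPX1 + cpd, 30 min RT; start w/ 1 mM GSH, 0.5 mM cumene hydroperoxide, 0.5 mM NADPH, 100 nM GR, 0.01% BSA; buffer 50 mM Tris-HCl pH 7.5, 2 mM EDTA, 150 mM NaCl; Fl 340/450, 0 & 15 min.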
# [7] = target: Phospholipid hydroperoxide glutathione peroxidase GPX4 (Homo sapiens) (UniProt P36969); test: Primary qHTS Assay for Inhibitors of Recombinant Selenoprotein Glutathione Peroxidase 4 (GPX4) (AID 1845192); also: series mostly up to about 50 µM; % is scaled to controls: 0 for no effect and ±100 for the full control effect; nearly all actives have a fitted effect of over 65% in size
# Phospholipid hydroperoxide glutathione peroxidase GPX4 (Homo sapiens), sequence (P36969 whole entry, looked up): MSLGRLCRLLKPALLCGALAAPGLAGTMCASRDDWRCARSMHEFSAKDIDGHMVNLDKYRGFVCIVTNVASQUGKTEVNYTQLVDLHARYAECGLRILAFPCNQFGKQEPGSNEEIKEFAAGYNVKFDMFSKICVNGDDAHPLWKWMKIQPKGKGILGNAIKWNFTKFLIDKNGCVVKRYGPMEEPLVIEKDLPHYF
# Summary of the method: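 NADPH consumption, followed by fluorescence at 340/450 nm between 0 and 15 min, reports GPX4 activity via coupled glutathione reductase (100 nM). Enzyme 200 nM was pre-exposed to compound 30 min; 0.5 mM cumene hydroperoxide and 1 mM GSH served as substrates.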
# [8] = qHTS drug screen for cell cycle checkpoint inhibitors in PARPi-resistant BRCA-mutant ovarian cancer cell lines. (AID 1963452; calls by dose curve; also: potency is read from the fitted curve at half-maximal effect); conditions: PEO1/OlaR viability, CellTiter-Glo luminescence, 96 h; for Z-AUC: stronger effect = lower value
# Summary of the method: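 PEO1, PEO4 and PEO1/OlaR ovarian cancer cells, 600 per well, exposed 96 h at 37C to a dilution series. Viability read by CellTiter-Glo luminescence, normalized to DMSO and empty wells; activity summarized as Z-AUC.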
# [9] = target: Rap guanine nucleotide exchange factor 3 (Homo sapiens) (UniProt O95398); test: Confirmatory qHTS for agonist of cAMP-regulated guanine nucleotide exchange factor 3 (EPAC1) (AID 1645881);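 also: EPAC1 catalysed release of BODIPY-GDP from Rap1B seen as fluorescence loss; 100% = effect of cAMP agonist control; nearly all actives have a fitted effect of over 75% in size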
# Rap guanine nucleotide exchange factor 3 (Homo sapiens), sequence (O95398 whole entry, looked up): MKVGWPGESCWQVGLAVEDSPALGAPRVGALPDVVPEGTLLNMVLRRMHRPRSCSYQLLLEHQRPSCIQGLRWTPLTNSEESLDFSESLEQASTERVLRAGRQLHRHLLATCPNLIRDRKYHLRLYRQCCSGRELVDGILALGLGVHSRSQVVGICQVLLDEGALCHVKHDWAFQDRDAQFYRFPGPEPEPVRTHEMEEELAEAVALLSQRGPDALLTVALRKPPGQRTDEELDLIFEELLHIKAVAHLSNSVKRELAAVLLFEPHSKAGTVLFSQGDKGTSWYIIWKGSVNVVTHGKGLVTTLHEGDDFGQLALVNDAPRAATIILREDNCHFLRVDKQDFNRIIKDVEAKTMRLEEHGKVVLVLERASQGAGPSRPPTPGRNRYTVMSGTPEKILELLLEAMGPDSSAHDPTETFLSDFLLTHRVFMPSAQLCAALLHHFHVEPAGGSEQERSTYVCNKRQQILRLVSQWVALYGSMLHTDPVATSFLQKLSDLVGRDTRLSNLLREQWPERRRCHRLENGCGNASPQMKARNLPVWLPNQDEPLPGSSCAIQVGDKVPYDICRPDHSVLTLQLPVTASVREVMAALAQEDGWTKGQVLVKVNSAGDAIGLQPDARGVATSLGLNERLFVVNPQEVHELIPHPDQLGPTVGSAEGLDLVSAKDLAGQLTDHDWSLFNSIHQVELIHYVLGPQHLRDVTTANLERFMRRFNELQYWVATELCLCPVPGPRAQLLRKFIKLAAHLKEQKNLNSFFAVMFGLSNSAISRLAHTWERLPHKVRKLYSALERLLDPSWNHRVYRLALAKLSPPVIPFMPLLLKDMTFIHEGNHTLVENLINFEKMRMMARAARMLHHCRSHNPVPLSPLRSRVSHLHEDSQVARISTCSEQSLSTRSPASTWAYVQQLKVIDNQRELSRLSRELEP
# [10] = target: Rap guanine nucleotide exchange factor 4 (Homo sapiens) (UniProt Q8WZA2); test: Confirmatory qHTS for agonist of cAMP-regulated guanine nucleotide exchange factor 4 (EPAC2) (AID 1645884);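 also: nucleotide exchange releases bodipy-GDP from Rap1 and this lowers its fluorescence; % is scaled to controls: 0 for no effect and ±100 for the full control effect; nearly all actives have a fitted effect of over 65% in size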
# Rap guanine nucleotide exchange factor 4 (Homo sapiens), sequence (Q8WZA2 whole entry, looked up): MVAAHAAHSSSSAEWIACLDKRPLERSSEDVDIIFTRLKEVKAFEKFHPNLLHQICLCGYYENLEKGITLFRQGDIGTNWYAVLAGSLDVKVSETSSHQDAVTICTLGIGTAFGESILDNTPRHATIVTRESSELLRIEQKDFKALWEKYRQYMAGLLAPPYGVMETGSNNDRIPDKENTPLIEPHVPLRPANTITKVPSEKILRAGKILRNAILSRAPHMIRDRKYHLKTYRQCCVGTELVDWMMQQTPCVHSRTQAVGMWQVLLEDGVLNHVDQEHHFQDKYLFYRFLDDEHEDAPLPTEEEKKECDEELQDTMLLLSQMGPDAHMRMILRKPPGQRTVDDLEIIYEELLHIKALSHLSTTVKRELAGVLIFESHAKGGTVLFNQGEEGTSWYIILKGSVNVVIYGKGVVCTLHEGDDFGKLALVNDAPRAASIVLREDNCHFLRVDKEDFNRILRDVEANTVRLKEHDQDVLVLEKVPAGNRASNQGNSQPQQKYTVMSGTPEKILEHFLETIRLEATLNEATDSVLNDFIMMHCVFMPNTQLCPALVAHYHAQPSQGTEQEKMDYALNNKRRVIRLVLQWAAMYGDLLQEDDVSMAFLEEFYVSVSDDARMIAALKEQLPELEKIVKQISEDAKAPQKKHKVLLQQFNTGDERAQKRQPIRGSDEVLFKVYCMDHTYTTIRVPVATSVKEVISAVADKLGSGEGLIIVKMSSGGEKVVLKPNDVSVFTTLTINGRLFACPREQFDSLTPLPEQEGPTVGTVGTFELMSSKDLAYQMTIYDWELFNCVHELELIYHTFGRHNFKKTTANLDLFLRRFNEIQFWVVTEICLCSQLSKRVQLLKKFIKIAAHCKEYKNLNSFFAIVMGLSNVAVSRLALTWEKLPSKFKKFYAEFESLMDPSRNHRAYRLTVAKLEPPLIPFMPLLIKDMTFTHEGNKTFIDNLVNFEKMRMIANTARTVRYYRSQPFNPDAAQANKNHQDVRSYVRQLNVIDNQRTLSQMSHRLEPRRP
# [11] = target: Rap guanine nucleotide exchange factor 4 (Homo sapiens) (UniProt Q8WZA2); test: Confirmatory qHTS for antagonist of cAMP-regulated guanine nucleotide exchange factor 4 (EPAC2) (AID 1645885); also: % is scaled to controls: 0 for no effect and ±100 for the full control effect; nearly all actives have a fitted effect of over 25% in size
# [12] = target: Rap guanine nucleotide exchange factor 3 (Homo sapiens) (UniProt O95398); test: Counterscreen qHTS for antagonist of cAMP-regulated guanine nucleotide exchange factor 3 (EPAC1) (AID 1645888);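 also: fluorescence loss as bound BODIPY-GDP is released from Rap1B; % of control where 0% means no effect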
# Summary of the method: (§1)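 Rap1B-BODIPY-GDP 250 nM + GDP 50 uM; cpds 7-pt, final 9.74 nM–152 uM (activator mode) or from 7.32 nM upwards (inhibitor mode); RT; FI 480/540 nm at 5 and 30 min, then ± cAMP, reread.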
# [13] = target: Rap guanine nucleotide exchange factor 3 (Homo sapiens) (UniProt O95398); test: Counterscreen qHTS for agonist of cAMP-regulated guanine nucleotide exchange factor 3 (EPAC1) (AID 1645889); also: nearly all actives have a fitted effect of over 40% in size; also: potency is read from the fitted curve at half-maximal effect
# Summary of the method: as §1
# [14] = target: Rap guanine nucleotide exchange factor 3 (Homo sapiens) (UniProt O95398); test: Confirmatory qHTS for antagonist of cAMP-regulated guanine nucleotide exchange factor 3 (EPAC1) (AID 1645880);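 also: plate controls were DMSO only for no effect and full effect of the ATA control for full effect; nearly all actives have a fitted effect of over 55% in size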
# Summary of the method: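 Nucleotide exchange uses 100 nM EPAC1, 250 nM RAP1B-BODIPY-GDP and 50 uM GDP, with compounds in a concentration-titration series. After 5 min at room temperature, fluorescence (480 nm ex/540 nm em) is read every 5 min for 30 min. Data are normalized to control ATA and DMSO.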
structure (smiles),measurement,setting,value
Cc1ccc2nc(-c3ccc(O)cc3)c(Nc3ccc(Cl)cc3)n2c1,Potency,[1],inactive
COc1cc2c(NC3CCN(CC4CCCCC4)CC3)nc(N3CCCN(C)CC3)nc2cc1OCCCN1CCCCC1,Potency,[1],34.5 µM (active)
Cc1ccc(S(=O)(=O)Nc2cnccc2C(=O)Nc2nc(-c3cccc(C)c3)cs2)cc1,outcome,[2],inactive
same,Potency,[3],1.37 µM (active)
same,Potency,[1],17.3 µM (active)
COc1cc2nc(N3CCOCC3)nc(NC(C)C)c2cc1OC,Potency,[1],34.5 µM (active)
CC[C@]12C=CCN3CC[C@@]4(c5cc([C@@]6(C(=O)OC)CC7C[C@@H](C(C)(F)F)CN(Cc8c6[nH]c6ccccc86)C7)c(OC)cc5N(C)[C@H]4[C@@](O)(C(=O)OC)[C@@H]1OC(C)=O)[C@@H]32 (stereo partly drawn),Potency,[4],0.263 µM (active)
same,Potency,[5],0.186 µM (active)
COc1ccc(C(=O)CSc2nc(C)cc(C)c2C(=O)Nc2ccccc2C)cc1,Potency,[1],inactive
C=CC(=O)N1CC[C@@H](Oc2nc(Nc3ccc(N4CCC(N5CCN(C)CC5)CC4)cc3)c(C(N)=O)nc2CC)C1,Potency,[1],4.15 µM (active)
same,Potency,[4],0.91 µM (active)
same,Potency,[5],1.62 µM (active)
same,Potency,[6],inactive
same,Potency,[7],inactive
same,Potency,[8],1.69 µM (active)
same,Z-AUC,[8]; measured here: PEO1 parental Z-AUC,-1.18
same,Z-AUC,[8]; measured here: PEO4 Z-AUC,-1.49
O=C(Nc1onc2c1CCCC2)c1ccccc1,Potency,[1],inactive
Oc1cccc(Nc2nc(-c3ccccc3)nc3ccccc23)c1,Potency,[1],15.8 µM (active)
Cc1cccc(C(=O)Nc2sc3c(c2C(=O)O)CCCC3)c1,Potency,[1],35.5 µM (active)
same,Potency,[9],inactive
same,Potency,[10],inactive
same,Potency,[11],inactive
same,Potency,[12],inactive
same,Potency,[13],inactive
COc1cc2c(NC3CCN(C(C)C)CC3)nc(N3CCCCC3)nc2cc1OCCCN1CCCCC1,Potency,[1],38.8 µM (active)
O=C1NC(=O)/C(=C/c2ccc(-c3ccc(F)cc3)o2)S1,Potency,[4],inactive
Cc1ccc(Nc2ncnc3c2cnn3-c2ccccc2)c(C)c1,Potency,[1],3.98 µM (active)
COc1cc2nc(Nc3ccc(C)c(C)c3)nc(N)c2cc1OC,Potency,[1],39.8 µM (active)
COc1cccc(-c2n[nH]c3c2C(c2cccc(O)c2)N(C)C3=O)c1 (stereo not drawn),Potency,[1],44.7 µM (active)
O=C(O/N=C1\c2ccccc2-c2nc3ccccc3nc21)c1ccco1,Potency,[4],18.4 µM (active)
Cc1cccc(NC(=O)c2sc3nc(-c4cc5ccc(O)cc5oc4=O)[nH]c(=O)c3c2C)c1,Potency,[1],6.02 µM (active)
same,Potency,[14],inactive
same,Potency,[12],inactive
same,Potency,[13],50.1 µM (active)
O=c1cc(-c2ccccc2)oc2ccc(O)cc12,Potency,[1],20 µM (active)
same,Potency,[4],18.4 µM (active)
same,Potency,[6],inactive
COc1cc(-c2nc3ccc(Cl)cn3c2Nc2ccc3c(c2)OCCO3)ccc1O,Potency,[1],5.15 µM (active)
C=CC(C)(/C=C/c1ccc(O)cc1)CCC=C(C)C (stereo not drawn),Potency,[4],20.6 µM (active)
same,Potency,[5],18.4 µM (active)
CCCCOc1ccc(CC/C=C2\SC(=O)N(CCN)C2=O)cc1,Potency,[4],9.2 µM (active)
same,Potency,[5],8.2 µM (active)
O=c1c2cc3c(cc2nc2sc(Nc4ccccc4)nn12)OCO3,Potency,[1],inactive
O=C1N=C(O)S/C1=C\c1ccc2nccnc2c1,Potency,[4],18.4 µM (active)
same,Potency,[5],20.6 µM (active)
COc1ccccc1-c1nc(SCC(=O)Nc2ccc(C)c(C)c2)n[nH]1,Potency,[4],inactive
COc1cc(-c2nc3ccc(Cl)cn3c2Nc2ccc3c(c2)OCO3)ccc1O,Potency,[1],5.15 µM (active)
O=Nc1c(-c2c(O)[nH]c3ccc(F)cc23)[nH]c2ccccc12,Potency,[4],1.84 µM (active)
same,Potency,[5],2.06 µM (active)
Cc1cc(F)ccc1S(=O)(=O)Nc1cnccc1C(=O)Nc1nc(-c2ccccc2)cs1,outcome,[2],inactive
same,Potency,[3],0.968 µM (active)
same,Potency,[1],21.8 µM (active)
CC(NC(=O)c1sc2ncccc2c1-n1cccc1)c1ccccc1 (stereo not drawn),Potency,[1],28.2 µM (active)
same,Potency,[9],inactive
same,Potency,[10],inactive
same,Potency,[11],inactive
same,Potency,[12],inactive
